Data on 31 molecules can be found in PubChem BioAssay (NCATS).

Inconclusive results are not listed. Entries that show only a call come without a potency. Calls of active or inactive are those of the source. The call rests on the fitted dose curve; in most records, active means well fitted cell-killing curve with a large enough effect; inconclusive means small, poorly fitted or top-dose-only effect; inactive means no such curve, though single readings can be large or run the other way.
Potency means the concentration at half of the fitted maximal effect.

A short description of this assay: qHTS of pediatric cancer cell lines to identify multiple opportunities for drug repurposing: Primary screen for MG 63 (6-TG R) cells (AID 1347105). Further: nearly all actives have a fitted effect of over 50% in size. Particulars: MG 63 (6-TG R) viability, CellTiter-Glo, 48 h; series mostly up to 46 µM. The gist of the method: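 Following a 5-hour attachment period, cells at 500-1,000/well received compounds and were cultured for 48 hours. CellTiter-Glo was added and luminescence read to estimate viable, metabolically active cells.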
(In general: qHTS replaces the single test concentration by a dilution series.)
As to `CCCCCCCCCCCCCCC[C@H](O)[C@@H](N)CO`, the Potency result was “inactive”.
Turning to `CCN1CCN(C(=O)N[C@@H](C(=O)N[C@@H]2C(=O)N3C(C(=O)O)=C(CSc4nnnn4C)CS[C@H]23)c2ccc(O)cc2)C(=O)C1=O`, the Potency entry is “inactive”.
For the molecule `COc1ccc(C(=O)c2ccccc2)c(O)c1`, the Potency entry was “inactive”.
Regarding `CC(C)[N+](C)(C)CC(O)COc1cccc2ccccc12` (stereo unspecified), the Potency entry was “inactive”.
For `OCCOCCN1CCN(C2=Nc3ccccc3Sc3ccccc32)CC1`, the Potency result is “inactive”.
Consider `CCCCCCCCOc1ccc(C(=O)c2ccccc2)c(O)c1`, for which the Potency result was “inactive”.
For the molecule `O=C1C(CCS(=O)c2ccccc2)C(=O)N(c2ccccc2)N1c1ccccc1` (stereo unspecified), the Potency result was “inactive”.
Take `O=C1OC(CN2CCOCC2)CN1/N=C/c1ccc([N+](=O)[O-])o1` (stereo unspecified): the Potency entry is “inactive”.
In the case of `CCCCN=C(N)N=C(N)N`, the Potency result was “inactive”.
On to `Cc1ncc(CO)c(C=O)c1O`, for which the Potency entry is “inactive”.
Consider `COc1ccc2c(c1)c1c3n2CCN(C)C3=NCC1`, for which the Potency entry is “inactive”.
As for `O=C(Nc1cccc(C2=NCCN2)c1)Nc1cccc(C2=NCCN2)c1`, the Potency result was “inactive”.
With `O=C(NC1CCN(CCc2c[nH]c3ccccc23)CC1)c1ccccc1` the entry was “inactive”; with `CCCCCCCCCCCCCCCC(=O)O`, “inactive”; with `CC(C)n1c(/C=C/[C@@H](O)C[C@@H](O)CC(=O)O)c(-c2ccc(F)cc2)c2ccccc21`, 841 nM (active).
`Cc1cc(CC(=O)O)c(C)n1-c1ccc(Cl)cc1`: the Potency entry is “inactive”.
Take `NS(=O)(=O)c1cc2c(cc1Cl)NC(CC1CCCC1)NS2(=O)=O` (stereo unspecified): the Potency entry was “inactive”.
For the molecule `Cc1cccc(C)c1NC(=O)c1ccccc1C(=O)O`, the Potency entry is “inactive”.
Consider `CN1CCN(c2cc3c(cc2F)c(=O)c(C(=O)O)cn3-c2ccc(F)cc2)CC1`, for which the Potency entry was “inactive”.
Turning to `C/C=C/C=N/NC(=O)c1ccncc1`, the Potency result was “inactive”.
With `CC(C)CCCC(C)N` (stereo unspecified) the entry was “inactive”; with `COC(=O)C(c1ccccc1Cl)N1CCc2sccc2C1` (stereo unspecified), “inactive”.
For `CCOc1ccccc1C(N)=O`, the Potency entry was “inactive”.
Regarding `C[N+]1(CC2COC(c3ccccc3)(C3CCCCC3)O2)CCCCC1` (stereo unspecified), the Potency result was “inactive”.
With `CCN1/C(=C/C=C/c2sc3ccccc3[n+]2CC)Sc2ccccc21`, the Potency was 1840 nM (active).
As for `CCC1NC(=O)c2cc(S(N)(=O)=O)c(Cl)cc2N1` (stereo unspecified), the Potency result was “inactive”.
With `CN(CCCN1c2ccccc2CCc2ccccc21)CC(=O)c1ccc(Cl)cc1`, the Potency result is “inactive”.
As to `CC(=O)O[C@]1(C(C)=O)CC[C@H]2[C@@H]3C=C(Cl)C4=CC(=O)CC[C@]4(C)[C@H]3CC[C@@]21C`, the Potency result was “inactive”.
In the case of `CCCN(CCC)S(=O)(=O)c1ccc(C(=O)O)cc1`, the Potency entry was “inactive”.
Regarding `CCOc1cc(OCC)c(C(=O)CCC(=O)O)cc1OCC`, the Potency entry is “inactive”.
Consider `O=C(O)Cc1csc(-c2ccc(Cl)cc2)n1`, for which the Potency entry is “inactive”.
